The nature of assay [1]: Nuclear factor erythroid 2-related factor 2/antioxidant responsive element (Nrf2/ARE) small molecule agonists: qHTS cell viability counter screen in human keratinocytes (AID 1919968; active = well fitted curve in the direction sought with a large enough effect in the repeat runs; an effect the other way counts as inactive or inconclusive; note: nearly all actives have a fitted effect of over 55% in size; note: potency is the fitted concentration of half-maximal effect). In short, it runs like this:
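Viability counter-screen: KeratinoSens reporter cells, DMSO-delivered compounds, 23 h at 37 C, CellTiter-Fluor fluorescence.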

The nature of assay [2]: Nuclear factor erythroid 2-related factor 2/antioxidant responsive element (Nrf2/ARE) small molecule agonists: luciferase reporter gene qHTS assay in human keratinocytes (AID 1919969; note: nearly all actives have a fitted effect of over 35% in size; note: potency is the fitted concentration of half-maximal effect). (In general: Reporter assays use an easily measured gene product as a stand-in for the process of interest.)
In assay [3] the target is Gonadotropin-releasing hormone receptor (Homo sapiens) (UniProt P30968). As to the kind of experiment: Human gonadotropin-releasing hormone receptor (GnRHR) small molecule agonists, calcium flux assay in GnRHR-HEK293 cells (AID 1920063). Note: nearly all actives have a fitted effect of over 35% in size. Note: potency is the fitted concentration of half-maximal effect. The gist of the method:
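Tox21-format agonist screen using human GnRHR-expressing HEK293 cells and a fluorescent calcium dye; kinetic 3-min fluorescence reading after compound addition, 15-point concentration series run in triplicate.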
For orientation: Calcium flux is commonly read through the fluorescence of an indicator in the cells.

The target of assay [4] is KiSS-1 receptor (Homo sapiens) (UniProt Q969F8). The assay can be described thus: Human kisspeptin (KISS1R) small molecule agonists, calcium flux assay in KISS1R-HEK293 cells (AID 1920064; active = well fitted curve in the direction sought with a large enough effect in the repeat runs; an effect the other way counts as inactive or inconclusive). In short, it runs like this:
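Intracellular calcium mobilization in KISS1R-HEK293 cells was recorded by fluorescence (Ex/Em 480/540) for 3 min following compound addition to cells pre-loaded 1 h with calcium dye.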

Assay [5] can be described thus: G protein-coupled receptor (GPCR) small molecule agonists, calcium flux assay: HEK293 wild type cell line counter screen (AID 1920065). In short, it runs like this: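 In this agonist-mode screen, ATP is the positive control and DMSO the vehicle. Cells grow 18 h before a 1 h dye incubation at 37 C; signal is taken at Ex/Em 480/540 over 3 min.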
A short description of assay [6]: p53 small molecule agonists, cell-based qHTS assay with rat liver microsomes (AID 1963578). The gist of the method:
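Fluorescence from a beta-lactamase reporter under a p53 response element was measured after cells had been incubated 16 h at 37 C with test compound and rat liver microsomes plus NADPH (0.5 mg/mL final each).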
For orientation: qHTS replaces the single test concentration by a dilution series.

Assay [7] is described as follows: p53 small molecule agonists, cell-based qHTS assay with human liver microsomes: qHTS cell viability counter screen (AID 1963579). Note: nearly all actives have a fitted effect of over 45% in size. In short, it runs like this: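 Seed p53RE-bla cells at 4,000 per well; incubate 5 h at 37 C; add compound, human liver microsomes and NADPH; incubate 16 h at 37 C; add CellTiter-Glo; after 30 min at room temperature, read luminescence.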

The nature of assay [8]: p53 small molecule agonists, cell-based qHTS assay with rat liver microsomes: qHTS cell viability counter screen (AID 1963580). Note: nearly all actives have a fitted effect of over 45% in size. The gist of the method: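 Intracellular ATP, by CellTiter-Glo luminescence, defines viability. HCT-116 p53RE-bla cells, 4,000 per well, were compound-treated in the presence of rat liver microsomes and NADPH for 16 h at 37 C.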
Assay [9] in a line: p53 small molecule agonists, cell-based qHTS assay: qHTS cell viability counter screen (AID 1963581). Note: nearly all actives have a fitted effect of over 45% in size. The gist of the method: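 Compounds are pinned onto HCT-116 p53RE-bla cells and left 16 h at 37 C. Following the reporter FRET read, ATP is quantified by CellTiter-Glo luminescence after 30 min at room temperature.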
Assay [10] concerns the target 5-hydroxytryptamine receptor 2A (Homo sapiens) (UniProt P28223). As to the kind of experiment: 5-hydroxytryptamine receptor 2A (HTR2A) small molecule antagonists, cell-based qHTS assay (AID 1963586). Note: nearly all actives have a fitted effect of over 45% in size. The gist of the method:
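Antagonist-mode intracellular calcium assay: DOI (4 nM) added after 5 min compound pre-incubation at room temperature to dye-loaded HTR2A-CHO cells. Fluorescence followed for 3 min, sampled every second.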

The target is the same in assay [11]. As to the kind of experiment: 5-hydroxytryptamine receptor 2A (HTR2A) small molecule agonists, cell-based qHTS assay (AID 1963587). Note: nearly all actives have a fitted effect of over 30% in size. The gist of the method:
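Kinetic calcium-flux fluorescence (2 min, 1 sec intervals) after compound addition in agonist mode. HTR2A-CHO cells were cultured 18 h, then dye-loaded 1 h at 37 C.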

Assay [12] addresses Muscarinic acetylcholine receptor M1 (Homo sapiens) (UniProt P11229). The assay can be described thus: Cholinergic receptor muscarinic 1 (CHRM1) small molecule antagonists, cell-based qHTS assay (AID 1963588). Note: nearly all actives have a fitted effect of over 40% in size. In short, it runs like this: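 CHRM1-CHO calcium-flux assay, antagonist mode. Cells were seeded 18 h, dye-loaded 1 h at 37 C and given compound for 5 min at RT, then acetylcholine was added at 50nM. FDSS fluorescence was read 3 min; 15 concentrations, three runs.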

The target is the same in assay [13]. As to the kind of experiment: Cholinergic receptor muscarinic 1 (CHRM1) small molecule agonists, cell-based qHTS assay (AID 1963589). Note: nearly all actives have a fitted effect of over 35% in size. The gist of the method: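 Stable CHRM1-CHO cells (human receptor) were incubated 18 h, dye-loaded for 1 h at 37 C and exposed to test compounds for agonist activity, with calcium-dependent fluorescence followed kinetically.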

Assay [14] concerns the target Beta-2 adrenergic receptor (Homo sapiens) (UniProt P07550). As to the kind of experiment: Adrenergic beta2 receptor (ADRB2) small molecule antagonists, cell-based qHTS assay (AID 1963592). Note: nearly all actives have a fitted effect of over 50% in size. Note: potency is the fitted concentration of half-maximal effect. The gist of the method: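 Cells (CHO, stable ADRB2 overexpression) incubated 18-20hr at 37C; compounds added from DMSO; agonist mix (1nM isoproterenol, 100uM IBMX, 25uM Ro-20-1724) added; 0.5hr RT; d2-cAMP and anti-cAMP-cryptate added; 1hr RT; 665/615 nm read.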

Assay [15] concerns the target D(2) dopamine receptor (Homo sapiens) (UniProt P14416). As to the kind of experiment: Dopamine D2 receptor (DRD2) small molecule agonists, cell-based qHTS assay (AID 1963594). Note: nearly all actives have a fitted effect of over 35% in size. In short, it runs like this: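 cAMP accumulation in DRD2-HEK293 cells measured by HTRF after 1 h detection; compounds added 10 min before NKH477 (200nM […]) forskolin-analogue stimulation, 30 min at room temperature, with Ro20-1724 present at 0.1 mM final.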

Assay [16] in a line: cAMP Responsive Elements (CRE) small molecule antagonists, cell-based qHTS assay (AID 1963591; active = well fitted inhibition curve with a large enough effect in the signal ratio in the repeat runs, not every such curve was filed as active; the % refers to the signal ratio). The gist of the method: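 qHTS in CRE-bla HEK 293T cells: compound in DMSO, then 0.25 uM NKH477 (final), 3 h at 37 °C/5% CO2; beta-lactamase FRET read-out after 2 h substrate incubation.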
In assay [17] the target is Beta-2 adrenergic receptor (Homo sapiens) (UniProt P07550). As to the kind of experiment: Adrenergic beta2 receptor (ADRB2) small molecule agonists, cell-based qHTS assay (AID 1963593).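 Note: CHO cells stably overexpressing human ADRB2.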 The gist of the method: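 CHO cells stably over-expressing ADRB2 were plated overnight at 37C, then dosed with compounds plus a stimulation mix containing 100uM IBMX and 25uM Ro-20-1724 for 0.5hr at room temperature. cAMP was measured by HTRF competition, 1hr.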

Assay [18] has as its target D(2) dopamine receptor (Homo sapiens) (UniProt P14416). As to the kind of experiment: Dopamine D2 receptor (DRD2) small molecule antagonists, cell-based qHTS assay (AID 1963595; active = well fitted inhibition curve with a large enough effect in the signal ratio in the repeat runs, with a control signal flat; the % refers to the signal ratio; note: potency is the fitted concentration of half-maximal effect). In short, it runs like this:
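Antagonism was scored as restored cAMP in HEK293-DRD2 cells. These cells were stimulated with 200 nM NKH477 and 12 nM quinpirole for 30 min at room temperature, in the presence of 0.1 mM Ro20-1724.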

The nature of assay [19]: p53 small molecule agonists, cell-based qHTS assay (AID 1963582; active = well fitted activation curve with a large enough effect in the signal ratio in the repeat runs, not every such curve was filed as active; the % refers to the signal ratio). The gist of the method: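 Agonist activity was scored from beta-lactamase FRET fluorescence in p53RE-bla cells treated 16 h at 37 C with compounds in DMSO, substrate incubation being 2 h at room temperature.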
A short description of assay [20]: cAMP Responsive Elements (CRE) small molecule agonists, cell-based qHTS assay (AID 1963590). The gist of the method:
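FRET-based beta-lactamase readout (LiveBLAzer B/G, 2 h RT) quantified CRE activation in HEK 293T CRE-bla cells after 3 h treatment with DMSO-dissolved compounds.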

Molecules are shown by their SMILES. Inconclusive results are not listed. Activity calls are given as the source filed them. Unless noted, calls come from the whole dose curve.

5-hydroxytryptamine receptor 2A (Homo sapiens), sequence (P28223 whole entry, looked up): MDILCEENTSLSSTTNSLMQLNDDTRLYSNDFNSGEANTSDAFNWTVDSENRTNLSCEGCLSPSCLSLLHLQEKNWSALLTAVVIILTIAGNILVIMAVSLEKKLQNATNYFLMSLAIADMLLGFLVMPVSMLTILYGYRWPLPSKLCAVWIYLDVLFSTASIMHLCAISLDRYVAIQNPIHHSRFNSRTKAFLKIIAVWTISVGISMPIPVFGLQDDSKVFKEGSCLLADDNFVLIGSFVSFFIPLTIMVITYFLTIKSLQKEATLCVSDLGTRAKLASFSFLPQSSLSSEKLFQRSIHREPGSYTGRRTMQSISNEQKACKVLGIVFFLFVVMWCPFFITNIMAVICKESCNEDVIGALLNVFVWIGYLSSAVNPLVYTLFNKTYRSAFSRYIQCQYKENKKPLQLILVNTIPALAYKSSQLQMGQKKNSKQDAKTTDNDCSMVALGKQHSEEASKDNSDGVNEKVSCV
Beta-2 adrenergic receptor (Homo sapiens), sequence (P07550 whole entry, looked up): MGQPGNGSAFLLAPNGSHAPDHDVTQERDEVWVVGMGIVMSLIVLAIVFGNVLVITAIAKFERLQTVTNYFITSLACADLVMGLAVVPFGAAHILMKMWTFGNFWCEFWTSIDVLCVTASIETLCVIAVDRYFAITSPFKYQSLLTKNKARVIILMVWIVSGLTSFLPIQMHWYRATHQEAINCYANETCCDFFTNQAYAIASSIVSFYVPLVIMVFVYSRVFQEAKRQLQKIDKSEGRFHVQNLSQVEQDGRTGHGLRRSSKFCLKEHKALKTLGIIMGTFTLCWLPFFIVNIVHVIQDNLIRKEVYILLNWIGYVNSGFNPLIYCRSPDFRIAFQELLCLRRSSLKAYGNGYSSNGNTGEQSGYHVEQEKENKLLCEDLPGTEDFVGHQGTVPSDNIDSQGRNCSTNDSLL
D(2) dopamine receptor (Homo sapiens), sequence (P14416 whole entry, looked up): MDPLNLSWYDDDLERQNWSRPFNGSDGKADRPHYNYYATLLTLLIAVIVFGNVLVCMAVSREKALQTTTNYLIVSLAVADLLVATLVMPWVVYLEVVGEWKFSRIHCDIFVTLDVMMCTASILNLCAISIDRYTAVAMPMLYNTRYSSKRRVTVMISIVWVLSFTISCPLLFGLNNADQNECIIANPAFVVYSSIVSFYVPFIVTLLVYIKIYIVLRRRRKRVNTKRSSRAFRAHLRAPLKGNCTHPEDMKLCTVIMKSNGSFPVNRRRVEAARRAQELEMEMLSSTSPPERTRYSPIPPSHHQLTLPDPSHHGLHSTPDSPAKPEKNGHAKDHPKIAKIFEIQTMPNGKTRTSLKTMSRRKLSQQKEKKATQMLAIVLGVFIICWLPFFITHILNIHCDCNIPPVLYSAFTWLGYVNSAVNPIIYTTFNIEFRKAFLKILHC
KiSS-1 receptor (Homo sapiens), sequence (Q969F8 whole entry, looked up): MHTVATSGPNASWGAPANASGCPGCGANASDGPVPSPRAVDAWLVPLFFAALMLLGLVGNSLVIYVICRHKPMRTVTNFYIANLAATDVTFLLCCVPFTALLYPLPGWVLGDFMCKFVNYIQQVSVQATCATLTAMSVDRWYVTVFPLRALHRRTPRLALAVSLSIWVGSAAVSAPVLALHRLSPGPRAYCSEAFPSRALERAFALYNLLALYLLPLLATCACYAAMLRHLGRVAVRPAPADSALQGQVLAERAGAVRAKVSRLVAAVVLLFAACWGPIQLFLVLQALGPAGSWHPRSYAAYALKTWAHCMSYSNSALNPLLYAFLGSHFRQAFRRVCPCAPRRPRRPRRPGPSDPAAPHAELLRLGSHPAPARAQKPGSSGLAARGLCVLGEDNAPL
Muscarinic acetylcholine receptor M1 (Homo sapiens), sequence (P11229 whole entry, looked up): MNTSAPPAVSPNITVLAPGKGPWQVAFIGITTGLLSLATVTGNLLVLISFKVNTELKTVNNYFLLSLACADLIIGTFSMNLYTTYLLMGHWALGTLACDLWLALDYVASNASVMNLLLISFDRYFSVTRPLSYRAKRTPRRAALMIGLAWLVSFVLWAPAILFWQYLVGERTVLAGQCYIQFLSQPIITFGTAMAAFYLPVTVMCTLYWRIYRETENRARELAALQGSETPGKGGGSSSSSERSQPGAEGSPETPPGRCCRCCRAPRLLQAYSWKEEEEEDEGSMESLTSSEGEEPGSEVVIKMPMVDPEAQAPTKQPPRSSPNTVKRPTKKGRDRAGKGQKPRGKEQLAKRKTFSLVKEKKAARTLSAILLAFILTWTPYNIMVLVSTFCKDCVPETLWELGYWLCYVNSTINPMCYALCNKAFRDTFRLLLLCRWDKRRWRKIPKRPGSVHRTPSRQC
Gonadotropin-releasing hormone receptor (Homo sapiens), sequence (P30968 whole entry, looked up): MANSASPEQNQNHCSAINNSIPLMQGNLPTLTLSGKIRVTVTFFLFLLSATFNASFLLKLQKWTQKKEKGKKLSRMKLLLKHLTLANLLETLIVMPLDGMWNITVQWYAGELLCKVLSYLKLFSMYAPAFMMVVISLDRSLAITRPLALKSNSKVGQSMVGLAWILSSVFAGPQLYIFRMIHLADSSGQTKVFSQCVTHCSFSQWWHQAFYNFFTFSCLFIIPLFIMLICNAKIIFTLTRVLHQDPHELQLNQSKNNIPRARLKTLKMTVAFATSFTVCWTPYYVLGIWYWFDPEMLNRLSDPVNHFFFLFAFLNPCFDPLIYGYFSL

As for `CCOC(=O)COC(=O)c1cc(Oc2ccc(C(F)(F)F)cc2Cl)ccc1[N+](=O)[O-]`, the Potency entry in [1], in assay [2], in assay [3], in assay [4], in [5] and in [6] was “inactive” each time. The Potency result in assay [7], in assay [8], in assay [9], in assay [10], in assay [11] and in assay [12] was “inactive” throughout. For the same compound, the Potency result in [13] and in [15] was “inactive” in each case. The Potency in assay [14] was 61.1 µM (active).
On to `COc1ccc(/C=C/c2cc(OC)cc(=O)o2)cc1`, for which the Potency entry in assay [1], in assay [2], in assay [3], in assay [4], in assay [5] and in assay [6] was “inactive” throughout. In addition, the Potency entry in assay [7], in [8], in assay [11], in assay [12], in assay [13] and in assay [16] was “inactive” throughout. Also, the Potency result in assay [14], in [17], in assay [15] and in assay [18] was “inactive” each time.
With `ClCCOCCOCCCl`, the Potency result in [1], in assay [2], in assay [3], in assay [4], in [5] and in [6] was “inactive” each time. For the same compound, the Potency result in assay [7], in assay [9], in assay [19], in assay [10], in assay [11] and in [12] was “inactive” throughout. Besides, the Potency entry in assay [13], in assay [20], in [16], in assay [14], in assay [17] and in assay [15] was “inactive” in each case. The Potency entry in [18] was “inactive”.
With `CC[C@H]1O[C@]2(CC[C@@H]1C)C[C@@H]1C[C@@H](C/C=C(\C)C[C@@H](C)/C=C/C=C3\CO[C@@H]4[C@H](O)C(C)=C[C@@H](C(=O)O1)[C@]34O)O2`, the Potency in assay [1] is 15.2 µM (active); in assay [18] it was 48.1 µM (active). For the same compound, the Potency entry in [2], in assay [3], in assay [4], in assay [5], in assay [6] and in [7] was “inactive” in each case. Besides, the Potency result in assay [8], in assay [9], in assay [10], in [11], in assay [13] and in assay [14] was “inactive” each time. The Potency result in assay [15] is “inactive”.
With `Nc1nc(F)nc2c1ncn2[C@@H]1O[C@H](CO)[C@@H](O)[C@@H]1O`, the Potency entry in [1], in [2], in assay [3], in assay [4], in assay [5] and in [6] was “inactive” each time. The Potency result in [7], in [8], in assay [9], in assay [20], in assay [16] and in assay [14] was “inactive” each time. Moreover, the Potency result in assay [15] and in assay [18] was “inactive” throughout.
Turning to `Cc1c(-c2cccnc2)c2ccccc2n1CCCCC(=O)O`, the Potency result in assay [1], in [2], in assay [3], in assay [4], in [5] and in [6] was “inactive” in each case. The Potency entry in assay [7], in assay [8], in assay [19], in assay [10], in [11] and in assay [12] was “inactive” throughout. Also, the Potency result in assay [13] and in assay [14] was “inactive” each time.
For the compound `CC1=Nc2ccc3ccccc3c2C1(C)C`, the Potency entry in assay [1], in assay [4], in assay [5], in assay [6], in [7] and in assay [9] was “inactive” throughout. Besides, the Potency entry in [11], in [12], in assay [15] and in assay [18] was “inactive” in each case. In addition, the Potency is 68.6 µM (active) in [2] and 38.9 µM (active) in [3].
Turning to `CCCCNC(=O)NCCCC`, the Potency entry in [1], in assay [2], in [3], in assay [4], in assay [5] and in [6] was “inactive” throughout. Also, the Potency entry in [7], in assay [9], in assay [19], in assay [10], in assay [11] and in [12] was “inactive” each time. In addition, the Potency result in [13], in assay [20], in assay [16], in [14], in assay [17] and in assay [15] was “inactive” in each case.

The values above are taken from PubChem BioAssay (Tox21).
